Assay results published in PubChem BioAssay AID687014 (The Scripps Research Institute Molecular Screening Center, 2013).
The campaign covered roughly 370,000 compounds. About 6,800 (1.8%) were called active. The sample as a whole holds a higher share of actives than the screen did. Values without a mark were called inactive.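 Rule for the calls: active = activation above a cutoff set at the mean of all screened compounds plus 3 SD (cut at about 10% in these data); inactive = the rest.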

Each compound was assayed on Nuclear hormone receptor DAF-12 (Heterodera glycines), GAL4 fusion (assay: H. glycines DAF-12 receptor agonists, primary screen, cell-based, luminescence, HEK293, GAL4 fusion, UAS-luciferase (AID 687014;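 note: 0% = DMSO wells and 100% = sodium butyrate wells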)). Conditions: HEK293 GAL4-hgDAF12 UAS-luciferase reporter, agonist luminescence; at 6.8 µM; active compounds read high.

Compound	activation
COc1cc(C(c2c(O)c3ccccc3oc2=O)c2c(C)n(C)n(-c3ccccc3)c2=O)ccc1O (stereo not given)	2.01%
Cc1cc(N2CCNC[C@@H]2C)ccc1N1CC[C@H](O)C1	0.8%
COP(=O)(Sc1ccccc1)C(Cc1ccccc1)NC(=O)OCc1ccccc1 (stereo not given)	1.8%
CC[N+](CC)(CC)CCCCCCCCCC[N+](CC)(CC)CC	0.44%
CCCC[N+]1(C)C2CC(OC(=O)C(CO)c3ccccc3)CC1C1OC12 (stereo not given)	-2.54%
NC(=O)Nc1cccc(C(F)(F)F)c1	1.53%
COc1ccc2c(c1)NP(=S)(c1ccccc1)N2 (stereo not given)	23.2% (active)
COc1cc(OC)cc(C(=O)NCCN2CCC3(CC2)C(=O)NCN3c2ccccc2)c1	-1.03%
O=C(N/N=C/c1c(O)n(C2CC2)c(=S)[nH]c1=O)c1ccccc1	11.8% (active)
CN(C)CC1CCCCC1=O (stereo not given)	1.62%
O=S(=O)(c1ccccc1)N1CCC2CCNC2C1 (stereo not given)	1.08%
CS(=O)(=O)N1CCC2CCNC2C1 (stereo not given)	-2.06%
O=C(N/N=C/c1c(O)n(Cc2ccccc2)c(=O)[nH]c1=O)c1ccccc1	16% (active)
Cc1ccccc1CCC[C@@H](CC1CCCCC1)CN(C)C(=O)Oc1ccccc1	0.88%
O=C(N/N=C/c1c(O)n(C2CC2)c(=S)[nH]c1=O)c1ccccc1Cl	2.67%
CC(C)(C)c1ccc(OC(=O)N2CCCCC2)cc1	14.4% (active)
O=c1[nH]c(=S)n(C2CC2)c(O)c1/C=N/N1CCOCC1	-1.58%
CO[C@H]([C@H](C)/C=C/N(C)C=O)[C@@H](C)C(=O)CC[C@H](C)[C@H](O)[C@H](C)[C@H]1OC(=O)/C=C/C(C)=C/[C@H](O)[C@H](OC)C[C@@H]2C=CC[C@@H](C[C@H](OC)[C@@]3(CO3)[C@@H](OC)C[C@@H](OC)[C@@H]1C)O2	-9.43%
Brc1ccc2c(c1)CNCc1cnnn1-2	0.9%
Cc1cc(C)c2c(c1)NP(=S)(c1ccccc1)N2 (stereo not given)	13.1% (active)
CCC(C)NC1(c2ccccc2)CCCCC1 (stereo not given)	1.32%
CN1CCN(C(=O)COc2ccc(C(C)(C)C)cc2Br)CC1	1.63%
CCN(CC)C(=O)[C@@H]1C=C2c3cccc4[nH]c(Br)c(c34)C[C@H]2N(C)C1	-1.1%
c1ccc2sc(N3CCNCC3)nc2c1	5.89%
c1ccc2sc(C3CCCNC3)nc2c1 (stereo not given)	11.6% (active)
O=C(Nc1cccc(OC(=O)N2CCCCC2)c1)N1CCOCC1	-0.57%
COc1ccc2c(c1)[C@@]13CCCCC1[C@@H](C2)NCC3 (stereo not given in full)	4.73%
O=c1[nH]c(=O)n(CCc2ccccc2)c(O)c1/C=N/N1CCOCC1	0.56%
O=c1[nH]c(=O)n(Cc2ccccc2)c(O)c1/C=N/Nc1c(F)c(F)c(F)c(F)c1F	-0.57%
Clc1ccc([C@@H]2CC3CCC2N3)cn1 (stereo not given in full)	1.87%
